Most compounds without a hit are left out; they make up all but 0.97% or so of the library.
Mtb UGM inh: blocks M. tuberculosis UGM enzyme; P9WIQ1; purified UGM, fluorescence polarization probe displacement; inhibition, % at 10 µM; hit rate 0.06% among 320,000; AID 504406; in the data active = inhibition above about 10%, passing the limit was not always enough; inconclusive = no clear call, values can overlap the other calls
Rv3671c inh: inhibits the M. tuberculosis serine protease Rv3671c | P9WHR9 | inhibition, % at 5.96 µM | hit rate 0.048% among 320,000 | AID 2606; in the data active = inhibition above about 38%;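 also: extracellular domain of Rv3671c used as enzyme; 0% = enzyme with DMSO and 100% = no enzyme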
Target sequence (P9WHR9 whole entry, looked up, the tested form may be a part): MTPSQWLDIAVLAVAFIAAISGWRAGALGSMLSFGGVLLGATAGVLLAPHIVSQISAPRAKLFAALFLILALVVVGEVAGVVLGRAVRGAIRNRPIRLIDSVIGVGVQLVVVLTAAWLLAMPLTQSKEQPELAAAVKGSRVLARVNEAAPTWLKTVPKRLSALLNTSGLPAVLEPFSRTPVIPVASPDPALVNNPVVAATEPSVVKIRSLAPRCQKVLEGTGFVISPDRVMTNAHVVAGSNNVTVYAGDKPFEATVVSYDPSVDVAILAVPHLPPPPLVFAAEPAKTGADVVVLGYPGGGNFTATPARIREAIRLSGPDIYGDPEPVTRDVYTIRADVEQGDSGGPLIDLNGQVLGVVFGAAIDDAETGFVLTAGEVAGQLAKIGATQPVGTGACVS
RecA intein inh: Mtb RecA intein splicing inhibition | inhibition, % (concentration not given with the values) | cell-free RecA intein splicing, fluorescence | P9WHJ3 | hit rate 0.75% among 290,000; in the data active = inhibition above about 30%; inconclusive = no clear call, values can overlap the other calls;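 also: 0% = vehicle wells and 100% = reference inhibitor control wells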
BioA inh: blocks M. tuberculosis BioA enzyme activity | purified M. tuberculosis BioA enzyme, plate reader | inhibition, % at 9.99 µM | hit rate 0.096% among 360,000 | AID 602481; in the data active = inhibition above about 40%; inconclusive = no clear call, values can overlap the other calls
TcdB GH inh: inhibitors of Clostridioides difficile toxin B glycohydrolase. hit rate 0.24% among 350,000. inhibition, % at 9.99 µM. TcdB glycohydrolase enzymatic assay, plate reader; in the data active = inhibition above about 10%
FadD28 FP inh: blocks FadD28 binding to the bisubstrate probe. fluorescence polarization. inhibition, % at 12.5 µM. hit rate 0.22% among 360,000; in the data active = inhibition above about 8.5%, passing the limit was not always enough; inconclusive = no clear call, values can overlap the other calls
GFP chromo cs: counter-screen: blocks GFP chromophore formation; AID 434968; EC50, µM; shares compounds with RecA intein inh; cell-free GFP chromophore formation, fluorescence; hit rate 83% among 2,100; call rule not given here
* = called active by the depositor.

`COc1cccc(Nc2c([N+](=O)[O-])cncc2[N+](=O)[O-])c1` gave Mtb UGM inh 2, Rv3671c inh 8, RecA intein inh 54*, BioA inh -1, TcdB GH inh 1, FadD28 FP inh -2 and GFP chromo cs 21*.
Screening CC1=NN(Cc2ccccc2)C(=O)/C1=C\c1ccc(N(C)C)cc1 returned Mtb UGM inh 0, Rv3671c inh 0, RecA intein inh 94*, FadD28 FP inh -2 and GFP chromo cs inconclusive.
O=[N+]([O-])c1ccc(Oc2cccc(Br)c2)c2ccncc12 was read as Mtb UGM inh 1, Rv3671c inh 1, RecA intein inh 53*, FadD28 FP inh -1 and GFP chromo cs 17*.
Screening CCN(CC)C(=O)c1cccc2c1C(=O)c1ccccc1-2 returned Mtb UGM inh -1, Rv3671c inh 3, BioA inh 1 and FadD28 FP inh -1.
For O=C(C[C@H]1CC[C@H]2[C@@H](COC[C@H](O)CN2CCC(F)(F)F)O1)NCc1ccc(Oc2ccccc2)cc1 the results were BioA inh 3.
For Cc1ccc(N2C(=O)C(Cl)=C(N3CCOCC3)C2=O)cc1Cl the results were Mtb UGM inh -1, Rv3671c inh -8, RecA intein inh 74*, FadD28 FP inh -2 and GFP chromo cs inconclusive.
`CO[C@@H]1CN(C)C(=O)c2cc(NC(=O)NC(C)C)ccc2OC[C@@H](C)N(Cc2ccc(-c3ccccn3)cc2)C[C@@H]1C` gave BioA inh 5 and TcdB GH inh 1.
`CCSc1cc(C2C(C#N)=C(N)Oc3n[nH]c(C)c32)c(C)o1` (stereo unspecified) gave Mtb UGM inh -2, Rv3671c inh 8, RecA intein inh 77*, BioA inh 0, FadD28 FP inh -5 and GFP chromo cs 15*.
`COc1ccc(NC(=O)Nc2c(O)ccc3ccccc23)cc1` gave Mtb UGM inh 3, Rv3671c inh -12, RecA intein inh 59*, TcdB GH inh -4, FadD28 FP inh inconclusive and GFP chromo cs 15*.
Screening Cc1nn(-c2cccc(Cl)c2)c2c1C(c1ccncc1)C(C#N)=C(N)O2 (stereo unspecified) returned Mtb UGM inh -1, Rv3671c inh -139, RecA intein inh 57*, FadD28 FP inh 5 and GFP chromo cs 23*.
`CC(=O)OCCNc1cc(SCc2ccco2)c2nonc2c1[N+](=O)[O-]` gave Mtb UGM inh 3, Rv3671c inh -13, RecA intein inh 78*, BioA inh 4, FadD28 FP inh -1 and GFP chromo cs 11*.
For COc1cc(/C=C2\SC(c3ccc(C)cc3)=NC2=O)cc(OC)c1O the results were Mtb UGM inh -1, Rv3671c inh 4, RecA intein inh 0, TcdB GH inh -40 and FadD28 FP inh 4.
CCCc1[nH]nc2c1C(C1CCCCC1)C(C#N)=C(N)O2 (stereo unspecified) was read as Mtb UGM inh 0, Rv3671c inh 2, RecA intein inh -5, BioA inh -1, TcdB GH inh -3 and FadD28 FP inh -13.
For CC1CCN(S(=O)(=O)c2ccc(NC(=O)c3ccncc3)cc2)CC1 the results were Mtb UGM inh -2, Rv3671c inh -8, RecA intein inh 0, BioA inh -1, TcdB GH inh 2 and FadD28 FP inh -6.
Screening COc1ccc(OC)c(C(c2c(C)[nH][nH]c2=O)c2c(C)[nH][nH]c2=O)c1 returned Mtb UGM inh 0, Rv3671c inh -15, RecA intein inh 95*, BioA inh -1, TcdB GH inh -2, FadD28 FP inh -2 and GFP chromo cs 0.43*.
O=C(C[C@@H]1CC[C@@H]2[C@H](COC[C@@H](O)CN2C(=O)c2cnccn2)O1)NCc1ccccc1 was read as BioA inh -2 and TcdB GH inh 0.
For CCCc1[nH]nc2c1C(c1ccc(OC)cc1OC)C(C#N)=C(N)O2 (stereo unspecified) the results were Mtb UGM inh -2, Rv3671c inh -2, RecA intein inh 79*, BioA inh 0, FadD28 FP inh -4 and GFP chromo cs 17*.
For CCOC(=O)c1c(C)[nH]c(C(=O)OCC(=O)Nc2sc(C(=O)N(C)C)c(C)c2C(=O)OCC)c1C the results were Mtb UGM inh 0, Rv3671c inh -12, RecA intein inh -1, BioA inh 3, TcdB GH inh -1 and FadD28 FP inh -2.
`C/C(CC(=O)Nc1cc(C)ccn1)=N\NC(=O)c1ccccc1C` gave Mtb UGM inh 1, Rv3671c inh -8, RecA intein inh 50*, TcdB GH inh -2, FadD28 FP inh 0 and GFP chromo cs 34*.
For COc1ccccc1/C=C/C1(C(=O)NC2CCCC2)CC(=O)N1c1ccc(F)cc1 (stereo unspecified) the results were Mtb UGM inh 2, Rv3671c inh -13, RecA intein inh 57*, BioA inh -3, FadD28 FP inh -1 and GFP chromo cs 22*.
`C[C@H](CO)N1C[C@H](C)[C@@H](CN(C)Cc2ccc(C(=O)O)cc2)Oc2ccc(NS(=O)(=O)c3ccc(Cl)cc3)cc2CC1=O` gave TcdB GH inh -2.
For CC(=O)N(C)C[C@H]1Oc2ncc(-c3ccccc3F)cc2C(=O)N([C@@H](C)CO)C[C@H]1C the results were BioA inh -1 and TcdB GH inh 2.
`CC(C)CC#Cc1ccc2c(c1)O[C@@H](CN(C)C(=O)c1cnccn1)[C@@H](C)CN([C@H](C)CO)S2(=O)=O` gave BioA inh 0 and TcdB GH inh 2.
Screening C[C@@H]1CCCCO[C@@H](CN(C)C(=O)Nc2ccc(F)cc2)[C@H](C)CN([C@@H](C)CO)C(=O)c2cc(NC(=O)c3ccncc3)ccc2O1 returned BioA inh 0 and TcdB GH inh -2.
For COCC(=O)N(C)C[C@H]1Oc2cc(C#CC(C)C)ccc2S(=O)(=O)N([C@@H](C)CO)C[C@H]1C the results were BioA inh 1.
For CSc1cccc(NC(=S)NC(=O)CCc2ccccc2)c1 the results were Mtb UGM inh 0, Rv3671c inh -18, RecA intein inh 1, BioA inh -1, TcdB GH inh 2 and FadD28 FP inh -5.
CC1=NN(c2ccccc2)C(=O)/C1=C\c1cn(CCC#N)nc1-c1ccc(Cl)cc1 was read as Mtb UGM inh -1, Rv3671c inh -122, RecA intein inh 37*, TcdB GH inh -2, FadD28 FP inh -4 and GFP chromo cs 10*.
`O=[N+]([O-])c1cc([N+](=O)[O-])c2oc(-c3ccccc3)c(Br)c2c1O` gave RecA intein inh 30*, BioA inh 1, FadD28 FP inh 26* and GFP chromo cs >38.
Screening CCOC(=O)C1(CCOc2ccccc2)CCN(Cc2ccc(O)c(Cl)c2)CC1 returned Mtb UGM inh -2, RecA intein inh 43*, BioA inh 2, TcdB GH inh 1, FadD28 FP inh -5 and GFP chromo cs >38.

Bioassay records (PubChem)
